Data taken from PubChem BioAssay (NCI).
This is part of a sample that, as a whole, favours compounds with a hit. Of some 79,000 tested, about 15% had one in any assay. Unmarked numbers belong to inactive results. The source made the active and inactive calls. No stated cut-off is given here; in the data, active means growth inhibition above about 70%; inactive means the rest.

Assay: NCI Yeast Anticancer Drug Screen. Data for the bub3 strain (AID 167)
Conditions: S. cerevisiae bub3 mutant strain, hits give high values
Method: Growth inhibition of yeast strains with defined genetic alterations is measured as a screen for potential anti-cancer activity. Selected strains with alterations in DNA damage repair or cell cycle control were exposed to compounds and growth inhibition was measured relative to vehicle treated controls. The strain used in this assay is bub3

[1] = at 5.0 µM (retest, dose inferred, filed as 0.5)
[2] = at 50.0 µM (retest, dose inferred, filed as 5.0)

SMILES | growth inhibition (at 1.2 µM) [%] | growth inhibition (at 3.7 µM) [%] | growth inhibition [1] [%] | growth inhibition (at 11.0 µM) | growth inhibition (at 33.0 µM) | growth inhibition [2] | growth inhibition (at 50.0 µM) | growth inhibition (at 100.0 µM)
C=C1CC(CCCl)(c2ccccc2)OC1=O (stereo not given) | -6 | 37 | 37 | 76% (active) | 96% (active) | 98% (active) | 92.4% (active) | 99% (active)
CCOc1ccc(NC(=O)C2=C(C)NC(C)=C(C(=O)Nc3ccc(OCC)cc3)C2c2cccc([N+](=O)[O-])c2)cc1 | -3 | -2 | -8 | 1% | 54% | 97% (active) | 41% | 93% (active)
CC(=O)ON=C1C=CC(=C(C#N)c2ccc(Cl)cc2)C=C1 | -4 | -4 | 3 | -5% | 7% | 75% (active) | 56% | 50%
CCCCCCSc1ncnc2[nH]ncc12 | 4 | 7 | 11 | 9% | 15% | 54% | 93% (active) | 6%
Clc1ccc2c(c1)N(CCCN1CCCC13CCCCC3)c1ccccc1S2 | 4 | -13 | -5 | 1% | 2% | 15% | -0.55% | 7%
